Results on 40 molecules are retold here after PubChem BioAssay (NCATS).

SMILES strings stand for the structures. Results filed as inconclusive are left out. A call without a number means that no potency is given here. Active and inactive are the calls of the source. Calls follow the shape of the dose curve; as a rule, active = well fitted cell-killing curve with a large enough effect; inconclusive = small, poorly fitted or top-dose-only effect; inactive = flat fitted curve, though single readings scatter.
Potency is read from the fitted curve at half-maximal effect.

This assay is described as follows: Cell Viability - LYMP2-017 (AID 972). Also: nearly all actives have a fitted effect of over 55% in size. Conditions: LYMP2-017 lymphoblastoid cell viability; series mostly up to 92.2 µM. An excerpt:
NIH Chemical Genomics Center [NCGC]
NIH Molecular Libraries Screening Centers Network [MLSCN]
National Institutes of Environmental Health Sciences [NIEHS]
National Toxicology Program [NTP]
We have developed a 1536-well cell-based assay for quantitative high throughput screening (qHTS) against a number of cell lines to determine in vitro cytotoxicity of small molecules. This particular assay uses a human lymphoblastoid cell line (LYMP2-017) purchased from Coriell Institute for Medical Research.
NCGC Assay Protocol Summary:
The CellTiter-Glo luminescent cell viability assay (Promega) is a homogeneous method to measure the number of viable cells in culture. The end point readout of this assay is based on quantitation of intracellular ATP, an indicator of metabolic activity, using the luciferase reaction. Luciferase catalyzes the oxidation of beetle Luciferin to oxyluciferin and light in the presence of ATP. The luminescent signal is proportional to amount of ATP present.
Using the CellTiter-Glo luminescent cell viability assay, the amount of cellular ATP was measured in the lymphoblastoid cell line with complete culture medium following compound treatment for 24 hours. The assay was performed in opaque white Kalypsys 1536-well plates. In the screen, tetraoctylammonium bromide was used as positive control. Library compounds were measured for their ability to cause acute toxicity in the cell line, as reflected by a decrease in intracellular ATP levels, in a concentration-dependent manner. […] AC50 values were determined from concentration-response data modeled with the standard Hill equation.
qHTS protocol for CellTiter Glo lymphoblastoid cellular assay
[Step] [Parameter] [Value] [Description]
1. Reagent; 5 uL; 2500 lymphoblastoid cells/well
2. Time; 5 hr; 37 C incubation
4. Controls; 23 nL; Tetraoctylammonium bromide 6.4pM to 92 uM
5. Time; 24 hr; 37 C incubation
6. Reagent; 5 uL; CellTiter Glo reagent
7. Time; 30 min; Room Temperature
8. Detection; Luminescence; Viewlux plate reader
Keywords: cell viability, cytotoxicity, lymphoblastoid cell line, luminescence, NTPHTS, NTPHTS_NCGC, NIEHS, DSSTox, MLSMR, MLSCN, NIH Roadmap, qHTS, NCGC
As to `CC(C)[N+](=O)[O-]`, the Potency entry is “inactive”.
Then `CCOP(=S)(OCC)Oc1nc(Cl)c(Cl)cc1Cl`, with “inactive”; and `C=CC(=O)OCC(C)C`, with “inactive”.
Then `CCCN(CCC)c1c([N+](=O)[O-])cc(C(F)(F)F)cc1[N+](=O)[O-]`, with “inactive”; and `C=CCc1cc(OC)c2c(c1)OCO2`, with “inactive”.
For `Oc1cc(Cl)ccc1Cl`, the Potency result is “inactive”.
As to `c1ccc(C2CO2)cc1` (stereo not given), the Potency result is “inactive”.
Consider `O=[N+]([O-])c1cc(Cl)c(Cl)cc1Cl`, for which the Potency result is “inactive”.
For the molecule `CCSC(=O)N1CCCCCC1`, the Potency result is “inactive”.
The value for `Cc1ccccc1[N+](=O)[O-]` was “inactive”; that for `OCCCCO` was “inactive”.
For `CCCC[N+](=O)[O-]`, the Potency result is “inactive”.
Regarding `CCOC(=O)CC(SP(=O)(OC)OC)C(=O)OCC` (stereo not given), the Potency entry is “inactive”.
The value for `ClC(Cl)C(Cl)Cl` was “inactive”; that for `CCN(CC)N=O` was “inactive”; that for `C[N+](=O)[O-]` was “inactive”.
Regarding `O=S(=O)(Cl)c1ccccc1`, the Potency result was “inactive”.
Take `CCCCC(=O)Cl`: the Potency entry was “inactive”.
Take `O=[N+]([O-])CCO`: the Potency result is “inactive”.
As to `c1ccoc1`, the Potency result was “inactive”.
In the case of `Nc1cc(Cl)ccc1Cl`, the Potency entry is “inactive”.
Turning to `CC(C)CC(C)N` (stereo not given), the Potency entry is “inactive”.
`Clc1ccc(C(Cl)(Cl)Cl)c(Cl)c1`: the Potency result was “inactive”.
As for `Nc1ccc(-c2ccc(N)cc2)cc1`, the Potency entry is “inactive”.
Take `O=[N+]([O-])c1ccccc1O`: the Potency result was “inactive”.
Take `BrCC(Br)(Br)Br`: the Potency was 15.8 µM (active).
On to `ClCCCCl`, for which the Potency entry was “inactive”.
Consider `ClC(Br)Br`, for which the Potency entry was “inactive”.
Regarding `Brc1cccc(-c2ccccc2)c1`, the Potency entry was “inactive”.
Consider `Oc1c(Cl)cccc1Cl`, for which the Potency result is “inactive”.
`Nc1ccccc1-c1ccccc1`: the Potency result was “inactive”.
With `CC(=O)[O-].CC(=O)[O-].CC(=O)[O-].[Cr+3]`, the Potency result was “inactive”.
Turning to `CC(C)OC(=O)Cc1ccccc1`, the Potency result is “inactive”.
As for `N#CC(Br)Br`, the Potency is 39.8 µM (active).
For `CC(=O)CCC(C)=O`, the Potency result is “inactive”.
The value for `N#CC(O)c1ccccc1` (stereo not given) was “inactive”.
Then `OCCOCCO`, with “inactive”.
On to `Cl/C=C/CCl`, for which the Potency entry was “inactive”.
For the molecule `O=C(O)C(Br)Br`, the Potency entry was “inactive”.
Take `CN(C)N=O`: the Potency entry is “inactive”.
